Data on 16 molecules can be found in PubChem BioAssay (Tox21).

Each structure is given as a SMILES string. Where “and” joins values, the source holds several entries; their conditions need not be identical. Equal values may be shown once. Results filed as inconclusive are left out. Calls of active or inactive are those of the source. Unless noted, calls follow the shape of the dose curve; as a rule, active = well fitted curve in the direction sought with a large enough effect in the repeat runs; inconclusive = weak or mixed curves; inactive = no such curve, though single readings can be large; an effect the other way counts as inactive or inconclusive.

Assay [1] is described as follows: qHTS assay for small molecules that induce genotoxicity in human embryonic kidney cells expressing luciferase-tagged ATAD5 (AID 651632). Also: nearly all actives have a fitted effect of over 15% in size. Also: potency is read from the fitted curve at half-maximal effect. The essentials: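 Test compounds were delivered by pin tool onto HEK293T reporter cells (2,000/well) expressing ATAD5 fused to luciferase. After 16 hr at 37C, 5% CO2, Amplite was added for 30 min at room temperature and luminescence was measured.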
(In general: qHTS replaces the single test concentration by a dilution series.)

The nature of assay [2]: qHTS assay for small molecule agonists of the p53 signaling pathway - cell viability (AID 651633; calls by dose curve; also: nearly all actives have a fitted effect of over 30% in size; also: potency is read from the fitted curve at half-maximal effect). The essentials: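 p53RE-bla cells, seeded at 4,000 per well and rested 5 h at 37 C/5% CO2, received compounds in DMSO for 16 h at 37 C. CellTiter-Glo was then added, and luminescence was read after 30 min at room temperature to gauge cytotoxicity.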
Assay [3] can be described thus: qHTS assay for small molecules that induce genotoxicity in human embryonic kidney cells expressing luciferase-tagged ATAD5 - cell viability (AID 651634; calls by dose curve; also: nearly all actives have a fitted effect of over 25% in size; also: potency is read from the fitted curve at half-maximal effect). The essentials: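 Quantitative high-throughput format. HEK293T cells expressing ATAD5 fused to luciferase were plated at 2,000 cells/well and treated 15.5 hr with compound versus DMSO. Viability was determined by fluorescent live-cell protease substrate, 30 min at 37C.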

Assay [4] is described as follows: qHTS assay for small molecule disruptors of the mitochondrial membrane potential (AID 720635). Also: potency is read from the fitted curve at half-maximal effect. The essentials:
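HepG2 cells (2,000/well) attached overnight at 37C, then took compound for 1 hr at 37C, 5% CO2. Mito-MPS dye was added for 30 min; fluorescence was read at 490/535 nm (monomers) and 540/590 nm (aggregates).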

The nature of assay [5]: qHTS assay to test for compound auto fluorescence at 590 nm (red) in HepG2 cells (AID 720674). The method in brief:
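Rose Bengal sodium served as the red fluorophore standard. HepG2 monolayers (overnight attachment, MEM with 10% FBS) were exposed to test compounds for 1 hr at 37 C and read at Ex 540/Em 590 nm.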

A short description of assay [6]: qHTS assay to test for compound auto fluorescence at 535 nm (green) in HepG2 cells (AID 720675).
Assay [7] can be described thus: qHTS assay to test for compound auto fluorescence at 460 nm (blue) in HEK293 cells (AID 720678). The essentials: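 Auto fluorescence in the blue band was quantified as triamterene equivalency. HEK293 cells were seeded at 2,000/well, dosed after a 4-5 hr attachment, and kept overnight at 37C before the 405/460 nm reading.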
Assay [8] in a line: qHTS assay to test for compound auto fluorescence at 590 nm (red) in HEK293 cells (AID 720679). The essentials: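 Autofluorescence equivalency to Rose Bengal sodium, 540/590nm, in HEK293 cells exposed overnight to 23 nL compound per well.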
Assay [9] in a line: qHTS assay for small molecule disruptors of the mitochondrial membrane potential - cell viability (AID 720634; calls by dose curve; also: nearly all actives have a fitted effect of over 20% in size; also: potency is read from the fitted curve at half-maximal effect). The method in brief: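 Same-well counter-screen: following the MMP dye addition, CellTiter-Glo was added to 1 hr compound-treated HepG2 cells and luminescence read after 30 min at room temperature.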

On to `CC1CCC(C(C)C)C(OC(=O)c2ccccc2N)C1` (stereo not drawn), for which the Potency entry in [1], in assay [3] and in assay [7] was “inactive” throughout. Also, the Potency was 26.6 µM (active) and 60.3 µM (active) in [2]; 13.3 µM (active) and 17 µM (active) in assay [4]. The outcome in [5], in assay [6] and in assay [8] was inactive.

For the molecule `O=S(=O)(c1ccc(Cl)cc1)c1ccc(Cl)cc1`, the Potency result in [1], in assay [2], in assay [3] and in assay [7] was “inactive” in each case. Besides, the Potency in assay [4] was 4.92 µM (active). Moreover, the outcome in [5], in assay [6] and in assay [8] was inactive.

`CCCOCC(=Nc1ccc(Cl)cc1C(F)(F)F)n1ccnc1`: the Potency entry in assay [1] and in assay [7] was “inactive” throughout. In addition, the Potency is 24.3 µM (active) in assay [2], 61.1 µM (active) in assay [3], 30.6 µM (active) in [9] and 6.11 µM (active) in [4]. Besides, the call in [5], in assay [6] and in assay [8] was inactive.

`CCC[CH2][Sn]([CH2]CCC)([CH2]CCC)[O]C(=O)c1ccccc1`: the Potency entry in [1] and in [7] was “inactive” each time. For the same molecule, the Potency in assay [2] was 0.611 µM (active); in assay [3] it was 1.22 µM (active); in [9], 2.17 µM (active); in [4], 0.077 µM (active). Further, the outcome in assay [5], in [6] and in [8] was inactive.

For the molecule `O=[N+]([O-])c1ccc(Oc2ccc(C(F)(F)F)cc2[N+](=O)[O-])cc1`, the Potency result in [1], in [2], in assay [3] and in assay [7] was “inactive” in each case. In addition, the values for the Potency in assay [9] and in [4] were 19.3 µM (active) and 12.2 µM (active), respectively. The outcome in [5], in assay [6] and in [8] was inactive.

`C=CC(=O)OCC(COC(=O)C=C)(COC(=O)C=C)COC(=O)C=C`: the Potency was 5.45 µM (active) in assay [1], 6.86 µM (active) in assay [2] and 12.2 µM (active) in assay [3]. For the same molecule, the Potency entry in assay [9] and in assay [7] was “inactive” in each case. The outcome in assay [5], in assay [6] and in assay [8] was inactive.

For the molecule `CC(=O)C(Cl)(Cl)Cl`, the Potency result in [1], in assay [2] and in assay [7] was “inactive” each time. In addition, the Potency in assay [3] is 13.2 µM (active); in assay [9] it was 0.209 µM (active); in [4], 0.743 µM (active). Further, the molecule was classed as inactive in assay [5], in [6] and in assay [8].

Take `CN(C)C1CSSSC1`: the Potency result in assay [1], in [2], in assay [3], in assay [9] and in assay [7] was “inactive” throughout. Also, the call in assay [5], in [6] and in [8] was inactive.

On to `O=C(O)COc1nc(Cl)c(Cl)cc1Cl`, for which the Potency result in assay [1], in assay [2], in assay [3], in assay [9] and in assay [7] was “inactive” throughout. Moreover, in assay [4], the Potency is 19.8 µM (active). Besides, the molecule was classed as inactive in assay [5], in assay [6] and in [8].

For `c1ccc(Nc2ccc3ccccc3c2)cc1`, the Potency result in assay [1], in assay [2], in [3] and in assay [7] was “inactive” each time. Further, the Potency in [9] is 17.1 µM (active); in [4], 8.58 µM (active) and 13.7 µM (active). Further, the molecule was called inactive in [5], in assay [6] and in [8].

Turning to `COP(=S)(OC)Oc1cc(Cl)c(Br)cc1Cl`, the Potency entry in [1], in assay [2], in [3] and in [7] was “inactive” throughout. Moreover, the Potency in assay [9] is 54.5 µM (active); in [4], 6.86 µM (active). The call in assay [5], in assay [6] and in assay [8] was inactive.

Consider `S=C=Nc1cccc2ccccc12`, for which the Potency result in assay [1], in assay [3] and in [7] was “inactive” in each case. The Potency in assay [2] was 48.1 µM (active); in assay [9] it was 48.1 µM (active); in [4], 17.1 µM (active). The call in assay [5], in [6] and in assay [8] was inactive.

For `O=C(CBr)c1ccc(O)cc1`, the Potency result in assay [1], in assay [2], in assay [3], in assay [9] and in assay [7] was “inactive” each time. Further, the call in assay [5], in [6] and in assay [8] was inactive.

Regarding `N#CCCSCCC#N`, the Potency result in assay [1], in assay [2], in assay [3], in assay [9], in assay [4] and in assay [7] was “inactive” in each case. Besides, the call in [5], in assay [6] and in assay [8] was inactive.

On to `O=[N+]([O-])c1c2ccccc2cc2ccccc12`, for which the Potency result in [1], in assay [2], in [3] and in assay [7] was “inactive” in each case. Besides, the Potency in assay [4] was 8.53 µM (active). The call in assay [5], in assay [6] and in assay [8] was inactive.

`O=c1ssc(Cl)c1Cl`: the Potency entry in [1] and in assay [7] was “inactive” each time. The Potency is 54.5 µM (active) in [2], 61.1 µM (active) in [3], 61.1 µM (active) in [9] and 30.6 µM (active) in assay [4]. The result in assay [5], in assay [6] and in assay [8] was inactive.
